High-throughput results deposited in PubChem by National Center for Advancing Translational Sciences (NCATS).
D2 PAM-1 – Beta-Arrestin HTS for Positive Allosteric Modulators of the Human D2 Dopamine Receptor: Potentiators. potentiation, % (test concentration not listed). DiscoveRx D2 beta-arrestin cells, luminescence, 90 min; 100% = 57 uM dopamine signal. 0.23% of 360,000 active. AID 624464, 2012. D(2) dopamine receptor (Homo sapiens), P14416; in the data active = potentiation above about 50%
Target sequence (P14416 whole entry, looked up): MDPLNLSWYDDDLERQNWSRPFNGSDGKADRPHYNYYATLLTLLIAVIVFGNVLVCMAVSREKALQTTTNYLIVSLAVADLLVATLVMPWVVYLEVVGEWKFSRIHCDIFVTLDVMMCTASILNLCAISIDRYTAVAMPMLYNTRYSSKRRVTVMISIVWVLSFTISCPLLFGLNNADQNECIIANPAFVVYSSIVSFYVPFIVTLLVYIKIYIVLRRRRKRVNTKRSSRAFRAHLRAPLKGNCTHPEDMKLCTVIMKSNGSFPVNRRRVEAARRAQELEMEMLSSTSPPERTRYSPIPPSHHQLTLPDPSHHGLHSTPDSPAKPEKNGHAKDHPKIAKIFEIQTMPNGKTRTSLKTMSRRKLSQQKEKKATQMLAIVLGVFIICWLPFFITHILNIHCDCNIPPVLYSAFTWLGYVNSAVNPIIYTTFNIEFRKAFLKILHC
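D2 cells co-treated with compound plus 50 nM dopamine (EC20) for 90 min at 37 deg C to detect potentiation. Beta-arrestin recruitment was read as enzyme-fragment luminescence after 1 h at ambient temperature. Full response was set by 57 uM dopamine.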
D2 ag-1 – HTS Assay for Allosteric Agonists of the Human D2 Dopamine Receptor: Primary Screen for Agonists. D(2) dopamine receptor (Homo sapiens), P14416. HEK293 T-REx D2 cells, calcium flux agonist mode. activation, % at 2 µM. 0.53% of 340,000 active;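 active = activation over 3 SD above normal in the single-dose calcium agonist read, cut at about 30% in these data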; also: 0% is about no effect
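Agonism scored from kinetic calcium signal (1 read/sec, 180 s) following compound pin transfer, after a 10 s baseline. Cells: HEK293 Trex line expressing inducible D2 receptor coupled to calcium, dye-loaded after overnight culture at 30 C.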
D2 PAM-2 – HTS Assay for Positive Allosteric Modulators of the Human D2 Dopamine Receptor: Primary Screen for Potentiators; 0.34% of 340,000 active; HEK293 T-REx D2, calcium flux, EC20 dopamine potentiation; AID 485347, 2010; potentiation, % at 10 µM;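 active = potentiation over 3 SD above the plate norm, cut at about 30% in these data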; also: 0% is about no effect
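Tetracycline-induced Hek293 Trex D2 cells, force-coupled to calcium, loaded with no-wash calcium dye. Compound added with 180 s kinetic read for agonism, then EC20 dopamine and a further 180 s read for potentiation.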
D2 antagonist – HTS Assay for Allosteric Antagonists of the Human D2 Dopamine Receptor: Primary Screen for Antagonists. D(2) dopamine receptor (Homo sapiens), P14416. HEK293 TREx D2 cells, calcium flux, dopamine EC80. inhibition, % at 10 µM. AID 485344, 2010. 2% of 340,000 active; in the data active = inhibition above about 30%; inactive = below that, where a call was filed; also: 0% is about no effect
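Antagonism is scored as inhibition of an EC80 dopamine-evoked calcium signal in a force-coupled, tetracycline-inducible HEK293 T-REx D2 line, with compound present 180 s before agonist.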
D2 ag-2 – Beta-Arrestin HTS for Positive Allosteric Modulators of the Human D2 Dopamine Receptor: Agonists | D(2) dopamine receptor (Homo sapiens), P14416 | DiscoveRx PathHunter D2 beta-arrestin, luminescence, 90 min; 100% = 57 uM dopamine signal | activation, % (no concentration beside the values) | 0.084% of 360,000 active | AID 624465, 2012; in the data active = activation above about 40%
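Agonist mode: compounds alone added to overnight-plated D2 PathHunter cells for 90 min at 37 C, with 57 uM final dopamine (EC100) defining full response. Beta-arrestin recruitment detected by chemiluminescent reagent, read after 1 h at ambient temperature.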
* marks the source's active call; other numbers are inactive results; ? = inconclusive; nt = no result shown. Shown are actives, neighbours in structure and some others; about 2.4% of the full set was active somewhere.

SMILES | D2 PAM-1 | D2 ag-1 | D2 PAM-2 | D2 antagonist | D2 ag-2
COc1ccc(N(CC(=O)Nc2cccnc2)S(=O)(=O)c2ccccc2)cc1Cl | -8 | 0 | -21 | 31* | -1
O=S(=O)(c1ccccc1)c1cc(O)ccc1O | -1 | 1 | 12 | 2 | ?
COc1cc(NCCCC(C)N)c2ncccc2c1 (centres undefined) | 4 | -3 | 9 | 2 | 6
CCCN1C(=O)C(NC(=O)c2ccncc2)(C(F)(F)F)C2=C1CC(C)(C)CC2=O (centres undefined) | -6 | nt | nt | nt | 3
CC1=C/C(=N\OS(=O)(=O)c2ccccc2)C(C(C)C)=CC1=O | 114* | 0 | 1 | 6 | 49*
CC(C)(C)c1ccc(OCc2nc(-c3ccccn3)no2)c(Br)c1 | -21 | 0 | 7 | 38* | 0
CCOC(=O)c1ccc2c(c1)N(C)C(=O)c1ccccc1S2 | -3 | 1 | -1 | -2 | -2
CCOc1ccc(Oc2c(C)oc3cc(O)ccc3c2=O)cc1 | -1 | 1 | -2 | -7 | 2
COc1cc(NC(=O)CSc2nnc3c(n2)[nH]c2ccc(S(=O)(=O)NC(C)C)cc23)cc(OC)c1OC | 1 | 2 | -7 | 20 | 0
CCN1CCCC1CNC(=O)c1csc2c1CCCC2 (centres undefined) | -29 | -2 | -18 | 86* | -2
CCOC(=O)N1CCN(CC(O)COc2ccccc2C(C)CC)CC1 (centres undefined) | -7 | 0 | -3 | 32* | 1
Cc1ccc(C(=O)C2CCOC(C)(C)C2)cc1 (centres undefined) | -4 | -1 | 6 | 23 | -3
Cc1ccc(SCC(=O)OCC(=O)N(C)CC(=O)Nc2ccc(F)cc2)cc1C | 10 | 12 | 6 | 38* | 0
CC(=O)Nc1ccccc1OCC(=O)c1cc(C)n(Cc2cccs2)c1C | -3 | 16 | 9 | -17 | 1
C=CCn1c(=O)c(C#N)cc2c(=O)n3ccccc3nc21 | -7 | 0 | 1 | 58* | -1
CC1(C)Cc2c(sc(/N=C/N3CCCC3)c2C#N)C(C)(C)N1 | 2 | 0 | -5 | 33* | -4
Sc1nnc(-c2ccc(Cl)cc2)n1Cc1ccccc1 | -16 | 0 | -1 | 39* | 2
O=c1c2c([N+](=O)[O-])cc([N+](=O)[O-])cc2sn1-c1ccc(Br)cc1 | 61* | 1 | -2 | 7 | 11
COc1cccc(-n2cnnn2)c1 | -14 | 0 | -11 | 38* | -1
CCn1c(CNC(=O)C23CC4CC(CC(C4)C2)C3)nnc1SCC(=O)Nc1nnc(C)s1 | 1 | 0 | 43* | 0 | -1
COc1ccc(N2CCN(CCC(N)=O)CC2)cc1 | -7 | 0 | -8 | -8 | 4
COc1ccc(NC(=O)c2nc(S(=O)(=O)Cc3ccc(C)cc3)ncc2Cl)cc1 | nt | 1 | 2 | nt | nt
Cc1nc(-c2ccc(F)cc2)c(CC(=O)N2CCN(S(=O)(=O)c3cccc(Cl)c3)CC2)s1 | -10 | -1 | -2 | 34* | -1
C=CCOc1ccccc1CN1CCC(Cc2ccccc2)CC1 | -15 | -1 | -12 | 31* | -3
Cc1nc2ccccc2c2oc(C(=O)NCCCN3CC(C)CC(C)C3)cc12 (centres undefined) | -31 | 2 | -5 | -9 | 0
O=C1CC(C(=O)Nc2ccc(F)c(Cl)c2)N=C(N2CCCCC2)N1 (centres undefined) | -10 | 0 | -21 | 30* | -3
CC1CCCN(CCCOc2ccc(Cl)cc2Br)C1 (centres undefined) | -40 | 0 | -23 | -4 | -3
COc1ccc(S(=O)(=O)N2CCCC(C(=O)NCC3CCCO3)C2)cc1OC (centres undefined) | -7 | 0 | 0 | 12 | -6
Cn1nc(-c2ccccn2)nc2c(=O)n(C)c(=O)nc1-2 | -1 | 2 | 7 | -8 | 8
Cc1ccc(NC(=O)CCc2nc3sc4c(c3c(=O)[nH]2)CCCC4)nc1 | -3 | 1 | -6 | 0 | -5
